# Rows were chosen to be rich in hits. Some 6.8% of all compounds tested hit in one or more screens of this group.
# C diff HTS: C. difficile growth inhibitors, primary screen, HTS; Clostridium difficile clinical isolate growth, OD600, 24 h; active compounds read low; growth activity, negative = inhibition, % at 16 µg/mL (by protocol); actives 0.25% (n = 86,000); AID 1259249, 2017;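 active = mean growth activity at or below -80% and every replicate also at or below -80%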;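 note: 0% = DMSO wells and -100% = levofloxacin 16 µg/mL wells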
# Pf Dd2 growth: P. falciparum Dd2 growth inhibitors, primary screen, SYBR Green fluorescence, single dose replicates. 72 h; active compounds read low. activity change, % at 10 µM. actives 2.3% (n = 94,000). AID 1159554, 2015; in the data active = activity change below about -80%
# T cruzi growth: T. cruzi intracellular proliferation inhibitors, primary screen, cell-based, beta-gal Tulahuen parasites, NIH3T3 host, luminescence | actives 5.9% (n = 77,000) | T. cruzi beta-gal in NIH3T3, GalScreen luminescence, 90 h | inhibition, % at 8.34 µM;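 active = mean inhibition above about 93%, with at least 55% of replicates each passing it, limit read from the data, passing the limit was not always enough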
# * marks the source's active call; other numbers are inactive results; . = not tested or not shown.
SMILES,C diff HTS,Pf Dd2 growth,T cruzi growth
C/C=C/c1cnc2c(c1)C(=O)N([C@H](C)CO)C[C@H](C)[C@H](CN(C)S(=O)(=O)c1ccc(F)cc1)O2,-1.6,-8.7,-5.1
COc1ccccc1C#Cc1ccc([C@H]2[C@@H](CO)N(C(=O)C3CCCCC3)[C@H]2C#N)cc1,-2.6,-90.9*,83.1
Cc1noc(C)c1S(=O)(=O)Nc1ccc2c(c1)C(=O)N([C@H](C)CO)C[C@@H](C)[C@@H](CN(C)C(=O)Nc1ccc(F)cc1)OCCCC[C@@H](C)O2,5.1,-84.8*,80.6
C[C@H]1CN([C@@H](C)CO)C(=O)c2cccc(NS(=O)(=O)c3ccc(F)cc3)c2O[C@H]1CN(C)Cc1ccc(C(=O)Nc2ccccc2N)cc1,-0.4,-88.5*,.
C[C@H]1CN([C@@H](C)CO)C(=O)c2cccc(NC(=O)c3ccncc3)c2O[C@@H]1CN(C)Cc1ccc(Cl)c(Cl)c1,7.8,-32.2,94.5
C[C@@H]1CCCCO[C@H](CN(C)CC2CCCCC2)[C@H](C)CN([C@@H](C)CO)C(=O)c2cc(NC(=O)c3ccccc3)ccc2O1,1.5,-64.1,114.7
CCCC(=O)Nc1ccc2c(c1)OC[C@@H](C)N(Cc1cc(F)ccc1F)C[C@@H](C)[C@H](OC)CN(C)C2=O,2.9,-85.6*,29.5
COc1ccc(NC(=O)N(C)C[C@H]2Oc3c(NS(=O)(=O)c4ccc(F)cc4)cccc3C(=O)N([C@@H](C)CO)C[C@@H]2C)cc1,22.9,30.3,35.1
C[C@H]1CCCCO[C@H](CN(C)Cc2ccc(Cl)c(Cl)c2)[C@@H](C)CN([C@@H](C)CO)C(=O)c2cc(NC(=O)Cc3ccccc3)ccc2O1,6.6,-85.2*,67.8
C[C@@H]1CCCCO[C@H](CN(C)Cc2ccccc2)[C@H](C)CN([C@@H](C)CO)C(=O)c2cc(NC(=O)Nc3ccc(F)cc3)ccc2O1,7.8,-84.4*,76.0
CCC(=O)N(C)C[C@H]1Oc2cc(C3=CCCCC3)ccc2S(=O)(=O)N([C@H](C)CO)C[C@@H]1C,.,-3.2,75.0
C[C@@H]1CN([C@H](C)CO)C(=O)c2cc(NC(=O)Nc3ccc(C(F)(F)F)cc3)ccc2O[C@@H](C)CCCCO[C@@H]1CN(C)C(=O)Nc1cccc2ccccc12,4.9,-81.7*,76.0
Cc1ccc(S(=O)(=O)Nc2ccc3c(c2)C(=O)N([C@H](C)CO)C[C@@H](C)[C@H](CN(C)C(=O)Nc2ccc4c(c2)OCO4)OCCCC[C@@H](C)O3)cc1,-0.2,-33.2,.
C[C@@H]1CN([C@H](C)CO)C(=O)Cc2cc(NC(=O)Cc3cn(C)c4ccccc34)ccc2O[C@H]1CN(C)S(=O)(=O)c1ccccc1,-8.7,-40.0,-1.9
COc1ccccc1-c1cnc2c(c1)C(=O)N([C@@H](C)CO)C[C@@H](C)[C@@H](CN(C)Cc1cccnc1)O2,-2.3,-2.8,32.9
O=C(C[C@H]1C[C@@H]2c3cc(NC(=O)CC4CC4)ccc3O[C@@H]2[C@@H](CO)O1)NCc1ccc(-c2ccccc2)cc1,-5.4,-4.6,41.2
C[C@@H]1CN([C@H](C)CO)C(=O)c2cc(NC(=O)Cc3ccccc3)ccc2O[C@H]1CN(C)CC1CC1,4.5,-7.1,.
CN(C)C(=O)c1cccc(-c2cccc(-c3nc(C(=O)NC4CCCCC4)cc4c3[C@@H](CCO)N([S@](=O)C(C)(C)C)C4)c2)c1,.,-87.2*,59.2
CN1C(=O)c2cc(NC(=O)c3ccccc3Cl)ccc2OC[C@H]2O[C@@H](CC(=O)O)CC[C@@H]21,6.4,-16.7,8.8
C/C=C/c1ccc([C@@H]2[C@H](CO)N(C(C)=O)C23CN(C(=O)c2ccc(F)cc2)C3)cc1,-0.9,-23.7,.
CCCC#Cc1ccc2c(c1)O[C@H](CN(C)CC1CC1)[C@H](C)CN([C@H](C)CO)S2(=O)=O,.,-48.1,-12.1
C[C@@H]1CN([C@@H](C)CO)C(=O)c2cc(N(C)C)ccc2O[C@@H]1CN(C)Cc1ccc(C(=O)O)cc1,-3.3,1.3,89.1
C[C@@H]1CCCCO[C@@H](CN(C)C(=O)C2CCCCC2)[C@@H](C)CN([C@@H](C)CO)C(=O)c2cc(NC(=O)C3CCCCC3)ccc2O1,-1.0,-85.5*,38.0
C[C@@H]1CCCCO[C@@H](CN(C)C(=O)Nc2cccc3ccccc23)[C@@H](C)CN([C@@H](C)CO)C(=O)c2cc(NC(=O)Nc3ccc(C(F)(F)F)cc3)ccc2O1,6.0,-91.2*,.
CCNC(=O)C[C@@H]1C=C[C@H](NC(=O)C2CCOCC2)[C@H](CO)O1,2.6,8.8,-21.0
SMILES,C diff HTS,Pf Dd2 growth,T cruzi growth
COc1ccc(C#Cc2ccc([C@@H]3[C@H]4CN(Cc5ccncc5)CCCCN4[C@H]3CO)cc2)cc1,-3.5,-30.0,9.8
COc1ccc(NC(=O)Nc2ccc3c(c2)C(=O)N([C@@H](C)CO)C[C@H](C)[C@H](CN(C)S(=O)(=O)c2ccc(C)cc2)OCCCC[C@@H](C)O3)cc1,.,-86.1*,39.1
CO[C@H]1CN(C)C(=O)c2cc(NS(C)(=O)=O)ccc2OC[C@@H](C)N(CC2CCCCC2)C[C@H]1C,.,9.7,-33.8
COc1ccc(NC(=O)Nc2ccc3c(c2)C(=O)N([C@H](C)CO)C[C@@H](C)[C@@H](CN(C)C(=O)Nc2ccc4c(c2)OCO4)OCCCC[C@@H](C)O3)cc1,10.2,-90.3*,68.9
Cc1noc(C)c1S(=O)(=O)Nc1ccc2c(c1)CC(=O)N([C@@H](C)CO)C[C@@H](C)[C@H](CN(C)CC1CCCCC1)O2,-6.3,-46.8,-1.4
C[C@@H]1CN([C@@H](C)CO)C(=O)Cc2cc(NC(=O)Nc3ccc(C(F)(F)F)cc3)ccc2O[C@@H]1CN(C)CC1CCCCC1,35.0,-5.2,22.6
Cc1ccc(S(=O)(=O)N(C)C[C@@H]2Oc3ccc(NC(=O)CCCCCC(=O)Nc4ccccc4N)cc3C(=O)N([C@@H](C)CO)C[C@@H]2C)cc1,-0.9,-89.1*,.
C[C@@H]1CN([C@H](C)CO)C(=O)Cc2cc(NS(=O)(=O)c3ccc(Cl)cc3)ccc2O[C@@H]1CN(C)S(=O)(=O)c1cccs1,2.5,12.6,78.2
C[C@@H](NC(=O)[C@@H]1[C@@H](CO)[C@@H]2Cn3c(cccc3=O)[C@H]1N2Cc1cccnc1)c1ccccc1,-5.0,12.2,-5.0
COc1ccc(S(=O)(=O)N(C)C[C@H]2OCCCC[C@H](C)Oc3ccc(NC(=O)Nc4cccc5ccccc45)cc3C(=O)N([C@H](C)CO)C[C@H]2C)cc1,5.8,-86.1*,80.3
CC(C)c1cn(CC[C@H]2CC[C@H](NC(=O)C3CCCC3)[C@@H](CO)O2)nn1,0.6,-1.2,.
Cc1ccc(S(=O)(=O)N[C@@H]2C=C[C@H](CC(=O)N3CCC(Cc4ccccc4)CC3)O[C@H]2CO)cc1,.,-24.1,49.8
O=C(CCN1CCCCC1)N[C@@H]1CC[C@H](CCNS(=O)(=O)c2ccc(F)cc2)O[C@H]1CO,-3.9,10.8,-19.5
COc1cccc(NC(=O)N(C)C[C@@H]2Oc3ncc(C#Cc4cccnc4)cc3C(=O)N([C@@H](C)CO)C[C@@H]2C)c1,6.4,-39.8,39.3
COc1ccc(S(=O)(=O)N(C)C[C@H]2OCCCC[C@@H](C)Oc3ccc(NC(=O)Nc4ccc(C(F)(F)F)cc4)cc3C(=O)N([C@@H](C)CO)C[C@@H]2C)cc1,2.0,-84.7*,80.0
COc1ccc2c3c([nH]c2c1)[C@@H](CO)N(Cc1ccccc1F)CC31CCN(C(=O)C2CCOCC2)CC1,3.0,-91.1*,.
COCC#Cc1ccc2c(c1)O[C@H](CN(C)Cc1ccccc1)[C@H](C)CN([C@H](C)CO)S2(=O)=O,4.3,-53.0,39.3

# Bioassay records: PubChem, Broad Institute
